Assay outcomes deposited in PubChem by Buhrlage Lab, Dana-Farber Cancer Institute and Novartis Institutes for BioMedical Research (Cambridge, Mass).
The list is not random: actives were taken first. Their share in the collection is about 12%.
USP17 block = inhibitors of human USP17 deubiquitinase | purified USP17, Ub-rhodamine cleavage fluorescence, 3 h | inhibition, % at 50 µM | 47,000 compounds, 6.5% hits | AID 1645855
USP30 block = blocks human USP30 ubiquitin-rhodamine cleavage; AID 1645860; 47,000 compounds, 5.3% hits; purified USP30, Ub-rhodamine cleavage fluorescence; inhibition, % at 25 µM
Target sequence (Q70CQ3 whole entry, looked up): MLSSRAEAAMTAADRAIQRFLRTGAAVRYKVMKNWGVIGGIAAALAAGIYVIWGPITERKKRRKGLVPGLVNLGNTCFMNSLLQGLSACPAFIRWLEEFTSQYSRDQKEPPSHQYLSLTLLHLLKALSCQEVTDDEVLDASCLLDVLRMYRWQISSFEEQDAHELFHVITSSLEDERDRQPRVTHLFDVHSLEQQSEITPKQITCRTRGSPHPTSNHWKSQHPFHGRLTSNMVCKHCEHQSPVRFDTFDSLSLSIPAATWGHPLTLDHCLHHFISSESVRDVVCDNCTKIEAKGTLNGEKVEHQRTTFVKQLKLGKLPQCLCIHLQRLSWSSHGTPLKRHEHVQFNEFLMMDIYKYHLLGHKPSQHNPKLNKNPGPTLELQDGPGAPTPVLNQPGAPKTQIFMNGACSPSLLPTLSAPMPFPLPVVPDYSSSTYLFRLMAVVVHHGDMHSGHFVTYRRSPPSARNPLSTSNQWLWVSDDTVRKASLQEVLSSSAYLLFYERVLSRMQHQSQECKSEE
USP8 inh = human USP8 deubiquitinase inhibition; P40818; purified USP8, Ub-rhodamine cleavage fluorescence, 30 min; inhibition, % at 20 µM; 47,000 compounds, 4.2% hits
* = called active by the depositor; i = inactive; . = no result shown. Cut-off read from the data, not from the text of the source: active = inhibition above about 30%; inactive = the rest.

SMILES	USP17 block	USP30 block	USP8 inh
Cn1c(N)c(C(=O)CSc2nnc(Cn3cnc4ccccc43)n2-c2ccccc2Cl)c(=O)n(C)c1=O	9.4	39.1*	-2.5
COc1ccccc1CNC(=O)c1cc(OCc2ccccc2)nc2ccccc12	57.1*	.	-4.8
Cn1c(CCN2CCN(c3ccc(F)cc3)CC2)nc2cc(NC(=O)c3ccc(Cl)cc3)ccc21	33.1*	35.7*	36.7*
Cc1c(Cl)cccc1NC(=O)CN1c2ccccc2S(=O)(=O)c2ccccc21	-21.1	.	-10.4
COc1ccc(/C=C/C(=O)N2CCc3ccccc32)cc1S(=O)(=O)N1CCOCC1	5.2	-29.6	-17.9
Cc1nnc(-c2coc(S(=O)(=O)N3CCN(c4ccccc4F)CC3)c2)o1	20.2	39.5*	6.3
Cc1ccc(S(=O)(=O)Nc2c(O)c3ccccc3oc2=O)cc1C	2.5	18.2	19.2
Cn1cccc1C1CCCCCN1C(=O)c1ccncc1 (stereo unspecified)	-18.4	-26.9	-152.3
O=C(Nc1nnc(-c2cccc([N+](=O)[O-])c2)o1)C1CCN(S(=O)(=O)c2ccc(Cl)cc2)CC1	10.2	19.9	-271.4
O=C(CSc1nnc(-c2cccnc2)o1)Nc1cccc(Cl)c1	32.9*	29.8	1.8
O=C(Cn1cccc1-c1nnc(C2CCC2)o1)Nc1ccc(F)cc1	-60.0	-167.3	-9.5
COC(=O)c1ccc(N2CCN(C(=O)c3ccccc3)CC2)c(NC(=O)c2cc(OC)c(OC)c(OC)c2)c1	8.5	-0.2	0.0
O=c1[nH]c2cc3c(cc2c(=O)n1Cc1nc(-c2ccc(F)cc2)no1)OCO3	-29.1	-176.6	13.0
O=C(Nc1cccc(F)c1)C1=NOC2(CCNCC2)C1	-52.8	-69.2	-352.5
O=C(NCc1ccncc1)C1CC(=O)N(c2ccccc2)C1 (stereo unspecified)	-0.1	-28.8	2.6
CCCCC(=O)Nc1ccc2c(c1)nc(CCN1CCN(c3ccc(C)cc3)CC1)n2C	3.3	6.5	4.0
COc1ccccc1NC(=O)CN=C1NS(=O)(=O)C(c2ccc(F)cc2)=C1C	12.3	-2.6	6.5
O=C1CC(C(=O)N2CCOCC2)CN1CCc1ccccc1 (stereo unspecified)	5.1	1.7	-11.5
CN1C(=O)COc2cc(-c3noc(C(=O)NC4CCCCC4)n3)ccc21	26.1	31.1*	19.2
O=C(c1cc2c(s1)-c1ccsc1CC2)N1CCCCCC1	37.7*	46.4*	11.8
Cc1ccc(C(=O)NCc2ccc3c(c2)OCO3)cc1S(=O)(=O)N1CCCC1	-18.3	-2.4	-5.4
COc1cccc(-c2noc(CSc3nccn3-c3ccccc3)n2)c1OC	.	11.7	4.0
COc1cccc(C(=O)Nc2ccc(-n3c(C)nc4ncccc4c3=O)cc2)c1	-6.7	0.9	-45.6
Cc1ccc(C(=O)N[C@@H]2CC[C@H]3Oc4ccccc4N[C@H]3[C@@H]2O)nc1	7.9	18.4	-10.5
O=C(NCCc1nc(-c2ccccc2Cl)no1)c1ccccc1F	3.2	-2.7	-23.0
SMILES	USP17 block	USP30 block	USP8 inh
COc1ccc(Cl)cc1-c1nc(-c2ccc(=O)[nH]c2)no1	-38.6	-163.7	-63.4
COCCn1cnc2c1c(=O)n(CC(=O)Nc1cccc(C#N)c1)c(=O)n2Cc1ccccc1	13.8	8.0	12.3
COc1ccccc1NC(=O)c1nnc2c(-c3ccccc3)c(C)nn2c1C	19.9	25.6	22.5
O=S(=O)(c1ccc(F)c(F)c1)N1CCCN(c2cc(-c3ccccn3)[nH]n2)CC1	.	-116.8	-197.9
O=C(NCc1ccccc1Cl)C1=Cc2ccccc2OC1	5.9	15.2	1.0
Cc1ccc([N+](=O)[O-])cc1NC(=O)CN1CCC(C(=O)c2cccc(F)c2)CC1	5.7	23.9	-46.1
Cc1ccc(N2CCN(CCc3nc4cc(NC(=O)Nc5ccccc5)ccc4n3C)CC2)cc1	42.9*	7.9	-3.1
N#Cc1oc2ccccc2c1NC(=O)CSc1nc2ccccc2[nH]1	-34.2	-39.5	-24.1
Cc1cc(=O)n(CC(=O)NCC2CCCO2)c2c1c(C)nn2-c1ccccc1 (stereo unspecified)	4.6	14.9	1.9
CCC1CCCCN1C(=O)c1cc2c(=O)n3ccccc3nc2n1Cc1ccccc1 (stereo unspecified)	9.3	30.5*	9.2
c1ccc(-n2nnc(-c3noc(-c4ccccn4)n3)c2-c2ccncc2)cc1	63.5*	4.5	32.1*
Cc1cc2cc(CNC(=O)Cc3ccc(F)cc3)ccc2[nH]1	8.1	-39.4	17.9
O=C(Nc1ccccc1-c1nc(-c2ccccn2)no1)c1ccc(Cl)cc1	35.1*	20.7	17.6
Cc1ccc2c(c1)OCC(=O)N2Cc1nc(-c2ccccc2C)no1	-4.9	-22.7	-2.9
Cc1cc(O)c2c(=O)c3c(O)cccc3oc2c1O	37.4*	28.2	5.8
COc1cc2c(cc1OC)-c1c(c(C(=O)NC3CC3)nn1-c1ccccc1F)C2	0.1	10.6	1.9
Cc1cccc(C(=O)N2CCN(c3nc(-c4ccc(Cl)cc4)no3)CC2)c1	13.4	40.1*	8.8
CNC(=O)NC(=O)CSc1nnc(-c2ccc(Cl)cc2)o1	33.2*	7.4	1.5
O=C(CCCc1ccccc1)Nc1nnc(C2CC(=O)N(c3ccccc3)C2)s1 (stereo unspecified)	41.1*	.	-1.1
COc1cccc(C(=O)N2C[C@H]3N(C)C(=O)c4ccccc4C(=O)[C@@]3(C)C2)c1	-2.2	0.0	1.5
CCc1cnc(N2CCC3(CCCN(c4ncccn4)C3)C2)nc1 (stereo unspecified)	-29.2	.	0.1
Cc1oc2ncn3nc(-c4ccncc4)nc3c2c1C	-2.1	-11.0	-2.2
CC(=O)N1CCCCCC1C1CCN(Cc2ccc(C(N)=O)cc2)CC1 (stereo unspecified)	12.5	28.0	18.1
CCN(C(=O)Cc1ccccc1OC)c1nc2c(s1)CCc1occc1-2	37.4*	11.2	-92.9
O=C(c1ccco1)N1CCN(C(=O)c2cc3c(s2)CN(C2CC2)C3)CC1	5.5	-81.8	1.0
SMILES	USP17 block	USP30 block	USP8 inh
O=C(Cc1nnc(NC(=O)Nc2ccccc2Cl)s1)NCc1ccccc1	-133.0	i	-46.5
COc1ccc(C2CCCN2Cc2nc(N)nc(Nc3ccccc3)n2)c(OC)c1 (stereo unspecified)	-11.7	-28.8	0.3
Cc1ccc(CS(=O)(=O)c2cn(CC(=O)NCc3ccco3)c3ccccc23)cc1	37.0*	12.2	34.0*
Cc1ccc(Cn2c(C(=O)O)c(CNC3CCCC3)c3ccccc32)cc1	-15.6	5.4	-14.1
COc1cc(C2CCN(C(=O)c3cccc(F)c3)CC2)on1	9.2	17.8	14.5
c1ccc(-c2ccc(-c3nc(-c4ccncc4)no3)cc2)cc1	-3.1	-18.9	-0.6
Cc1cc(C)n2ncc(C(=O)N3CCN(c4ncccn4)CC3)c2n1	8.4	.	-2.1
Cc1ccc(-c2nc(CNC(=O)C(C)Oc3ccccc3F)cs2)cc1 (stereo unspecified)	6.7	45.9*	5.0
COc1cc2nc(SCc3cc(=O)n4ccccc4n3)n3nc(-c4ccccc4)nc3c2cc1OC	-24.2	-11.7	0.4
CCCn1nnc2cc(S(=O)(=O)N3CCCC(C(=O)NCCc4ccco4)C3)ccc21 (stereo unspecified)	39.3*	-51.7	23.4
CCc1ccccc1NC(=O)CC1C(=O)N(Cc2cccnc2)c2nc3ccccc3n21 (stereo unspecified)	0.0	-5.2	-0.2
